Experimental data: the supplement of paper PMC6555819

Assays:
Assay in all cases: PBM binding z-score (relative to random genomic background probes); higher = stronger binding; sequences stand for … in GC…GCGATTGACAGCGTAGAATGAAGG
[1] = tested on: PPARg:RXRa DBDmut IVT, anti-RXR (DBD mutation: RXRa K156A/R161A, NR concentration 270 nM, RXRa partner concentration 90 nM)
How it was run: (§1)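 On custom Agilent 4×180K arrays, double-stranded probes with 34-nt variable regions carried direct-repeat seeds, single-nucleotide variants, half-site ablations or random human genomic background. Ligand-free nuclear receptor dimers were applied for 1 h, and binding was read with antibodies against each partner (one per run). Binding z-scores come from regression-normalized fluorescence, with the random background probes as reference.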

[2] = tested on: PPARg:RXRa IVT, anti-PPARg (NR concentration 270 nM, RXRa partner concentration 90 nM)
How it was run: as §1

[3] = tested on: PPARg DBDmut:RXRa IVT, anti-PPARg (DBD mutation: PPARg1 K132A/R137A, NR concentration 270 nM, RXRa partner concentration 90 nM)
How it was run: as §1

[4] = tested on: PPARg DBDmut IVT, anti-PPARg (DBD mutation: PPARg1 K132A/R137A, NR concentration 270 nM)
How it was run: as §1

[5] = tested on: PPARg homodimer (NR concentration 180 nM)
How it was run: as §1

[6] = tested on: PXR:RXRa (NR concentration 270 nM, RXRa partner concentration 90 nM)
How it was run: as §1

[7] = tested on: PXR homodimer (NR concentration 270 nM)
How it was run: as §1

[8] = tested on: RARa:RXR (NR concentration 270 nM, RXRa partner concentration 90 nM)
How it was run: as §1

[9] = tested on: RARa homodimer (NR concentration 270 nM)
How it was run: as §1

[10] = tested on: RARb:RXRa (NR concentration 270 nM, RXRa partner concentration 90 nM)
How it was run: as §1

[11] = tested on: RARb homodimer (NR concentration 270 nM)
How it was run: as §1

[12] = tested on: RARg:RXRa (NR concentration 270 nM, RXRa partner concentration 90 nM)
How it was run: as §1

[13] = tested on: RARg homodimer (NR concentration 270 nM)
How it was run: as §1

[14] = tested on: RXRa DBDmut IVT, anti-RXR (DBD mutation: RXRa K156A/R161A, NR concentration 90 nM)
How it was run: as §1

[15] = tested on: RXRa homodimer (NR concentration 180 nM)
How it was run: as §1

[16] = tested on: THRa:RXRa (NR concentration 90 nM, RXRa partner concentration 90 nM)
How it was run: as §1

[17] = tested on: THRa homodimer (NR concentration 90 nM)
How it was run: as §1

[18] = tested on: VDR:RXRa (NR concentration 270 nM, RXRa partner concentration 90 nM)
How it was run: as §1

[19] = tested on: VDR homodimer (NR concentration 270 nM)
How it was run: as §1

Sequence | PBM binding z-score [1] | PBM binding z-score [2] | PBM binding z-score [3] | PBM binding z-score [4] | PBM binding z-score [5] | PBM binding z-score [6] | PBM binding z-score [7] | PBM binding z-score [8] | PBM binding z-score [9] | PBM binding z-score [10] | PBM binding z-score [11] | PBM binding z-score [12] | PBM binding z-score [13] | PBM binding z-score [14] | PBM binding z-score [15] | PBM binding z-score [16] | PBM binding z-score [17] | PBM binding z-score [18] | PBM binding z-score [19]
AGAACGAGGGCAATGAGTTGTTAGCACGGGTGGC | 3.51 | 2.66 | 0.326 | -0.308 | -0.355 | 0.859 | 1.26 | 0.0367 | -0.253 | 2.13 | 0.552 | 0.787 | 1.3 | 1.76 | 0.588 | 0.64 | -0.39 | 4.09 | 2.19
GCTGCTAGGTCAGGTTGGTCAGCTTACGGGTACG | 2.99 | 1.96 | -0.781 | -0.52 | 0.591 | 0.193 | -0.264 | 0.655 | -0.341 | 3.31 | 2.84 | 2.41 | 3.46 | 0.504 | 0.756 | 1.8 | 0.808 | 0.539 | 0.197
TAAACAGGGTCAAAGGCCAGAGTACGAATGTCGA | 3.53 | 5.43 | 2.69 | 2.41 | 3.24 | 4.51 | 0.672 | 6.19 | 0.87 | 4.33 | 3.41 | 5.73 | 4.81 | 3.1 | 7.01 | 3.51 | 0.558 | 4.92 | 3.45
TCTAGCAGGCCAGAGCGTCACTCAAGAGGTACGG | 0.578 | -0.464 | -0.145 | -0.832 | -1.42 | -0.785 | -0.819 | -0.492 | -0.772 | -0.306 | -0.99 | -0.32 | -0.282 | -0.0985 | -0.0625 | -1.43 | -1.22 | -0.608 | -0.792
TTACCAAGGTGCAAGGTCGTTGATGCACGCCTTG | -0.0401 | 1.05 | -0.472 | -0.179 | 0.87 | 1.16 | 0.648 | 1.13 | -0.653 | 1.22 | 1.21 | 0.66 | 0.411 | 1.33 | 1.54 | 1.62 | 0.68 | 1.92 | 2.9
CCGACTGGGGCAAATGTTACCATACTCAGTACGA | 4.63 | 3.74 | 0.00418 | 0.212 | 0.439 | -0.402 | -0.187 | -0.273 | -0.109 | 0.683 | 0.264 | 0.382 | 0.67 | 0.518 | 0.184 | -0.0523 | -0.199 | -0.22 | -0.144
CGAACTAGGTCAGACCAGGACAGTGAAGGATGAT | 7.38 | 7.63 | 1.83 | 0.713 | 0.868 | 1.61 | -0.171 | 1.37 | -0.466 | 3.2 | 2.36 | 2.82 | 3.53 | 0.518 | 1.51 | 4.75 | 0.741 | 1.03 | -0.102
CGAACTTGGTCATCCAGGACAGTGAATACATTGA | 1.09 | 1.08 | 0.648 | 0.367 | -0.34 | 0.166 | 0.269 | 0.326 | -0.093 | 1.23 | 0.498 | 0.874 | 1.24 | 0.427 | 0.551 | 1.91 | 1.02 | 1.59 | 0.3
GCAGCTAGGTCAACTGATGGTCAGCTAAAGCTCG | 4.33 | 4.15 | -0.285 | -1.01 | 1.13 | 1.2 | -0.968 | 2.49 | -0.66 | 4.24 | 3.08 | 5.02 | 5.33 | 0.798 | 2.52 | 2.6 | 0.305 | 1.19 | -0.435
GTTAGCAGGCCATTTGGGTCACTCAATGACGGGC | 2.37 | 2.61 | -0.276 | -0.494 | -0.0267 | 0.566 | 0.185 | 0.925 | -0.249 | 1.52 | 1.8 | 1.15 | 1.5 | 0.133 | 0.847 | 1.79 | 0.575 | 0.985 | 0.779
ATCTCTAGGGAAAGATAGTTCAGTGAATGCAAAT | 0.0889 | 0.274 | 0.441 | 0.248 | 0.581 | 0.457 | 0.536 | 0.402 | 0.55 | 0.406 | 0.675 | 0.502 | 0.656 | 0.0504 | 0.0958 | 0.201 | -0.33 | 0.156 | 0.635
CTCGAAAGGTCGGTTGAGGAGAGTATACGGATAA | -0.459 | 0.102 | 1.01 | -0.0822 | 0.421 | 1.09 | 0.356 | 2.15 | -0.00538 | 2.87 | 1.66 | 2.45 | 2.43 | 0.577 | 1.74 | 4.2 | -0.262 | 0.954 | 0.602
TCTTGTACATCAACAGGAGGTTAAGAAAGATCGA | 1.52 | 0.927 | 1.32 | 1.51 | -0.544 | 0.873 | 0.161 | 1.09 | 0.409 | 0.66 | 0.799 | 0.549 | 0.344 | 0.744 | 0.927 | 0.755 | -0.281 | 0.977 | 0.136
CCTATTAGTTGACCATAAGGGCAACCGGAGCTCG | 0.164 | 0.489 | -0.0255 | 0.00899 | 1.98 | 0.686 | 0.931 | 0.893 | 2.04 | 1.72 | 2.03 | 1.22 | 1.19 | 0.709 | 0.658 | 1.87 | 1.53 | 0.682 | 1.15
CCTGCTAGGTCATGGGCAGCTAATCTACAGTATG | 4.17 | 3.73 | 0.149 | -0.33 | 1.36 | 1.1 | -0.682 | 2.68 | 0.607 | 3.83 | 2.79 | 4.04 | 4.39 | 1.05 | 2.83 | 2.89 | 0.639 | 1.19 | -0.0786
